This note sets out measurements from PubChem BioAssay (NCATS).

One assay deals with KB-3-1. The experiment in a line: Cytotoxic Profiling of Annotated Libraries Using Quantitative High-Throughput Screening (AID 1296008). The following applies: Five cell lines viability, CellTiter-Glo ATP luminescence, 48-72 h; max response: stronger effect = lower value. The gist of the method: (§1)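 Cells exposed to compounds for 48 or 72 hr at 37 degrees Celsius. Viability read as ATP-coupled luminescence with CellTiter-Glo after 10 min at room temperature.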
Background: In ATP-based viability assays light output follows the ATP content of the culture.

Assay [1] deals with NIH3T3. The assay is described as above. The following applies: Five cell lines viability, CellTiter-Glo ATP luminescence, 48-72 h; max response: stronger effect = lower value. In a few lines: as §1
Another assay concerns HACAT. The experiment in a line: qHTS assay to identify novel small-molecules to repurpose for Merkel cell carcinoma treatment (AID 1296009). The conditions noted are these: MCC and control cell lines, CellTiter-Glo viability, 72 h; at 44.8 µM (top of the series) unless noted. The gist of the method: (§2)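 Cells were treated for 72 hr at 37 degree celsius with compounds in 8- or 11-point dose response. Viability was read by CellTiter-Glo luminescence, normalized to no-cell (cytotoxicity) and DMSO controls.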

The test system of a further assay is HEK293T. Described as above. The conditions noted are these: MCC and control cell lines, CellTiter-Glo viability, 72 h; at 44.8 µM (top of the series) unless noted. The gist of the method: as §2
A further assay relates to MCC-13. The assay is described as above. The conditions noted are these: MCC and control cell lines, CellTiter-Glo viability, 72 h; series mostly up to 46 µM. The gist of the method: as §2
A further assay relates to MCC-26. Described as above. The following applies: MCC and control cell lines, CellTiter-Glo viability, 72 h; series mostly up to 46 µM. The gist of the method: as §2
The test system of another assay is MKL-1. Described as above. The following applies: MCC and control cell lines, CellTiter-Glo viability, 72 h; series mostly up to 46 µM. The gist of the method:
as §2

Assay [2] relates to NIH3T3. The assay is described as above. The following applies: MCC and control cell lines, CellTiter-Glo viability, 72 h; at 44.8 µM (top of the series) unless noted. In a few lines: as §2
The next assay deals with UISO. Described as above. The following applies: MCC and control cell lines, CellTiter-Glo viability, 72 h; series mostly up to 46 µM. The gist of the method:
as §2

The test system of the next assay is MKL-2. The assay is described as above. The conditions noted are these: MCC and control cell lines, CellTiter-Glo viability, 72 h; series mostly up to 46 µM. In a few lines:
as §2

Several values for one entry are separate records, joined by “and”; a condition that tells them apart may be missing. Equal values may be shown once. Inconclusive results are not listed. More than one record can exist for a structure, and the calls need not agree. A number with no mark means an inactive call. Activity calls are given as the source filed them. Calls follow the shape of the dose curve; as a rule, active = well fitted inhibition curve with a large enough effect; inconclusive = small, poorly fitted or top-dose-only effect; inactive = flat fitted curve, though single readings scatter.
% is scaled to controls: 0 for no effect and ±100 for the full control effect; potency is read from the fitted curve at half-maximal effect.
Also: nearly all actives have a fitted effect of over 60% in size.

In the case of `CC1(C)CCC(C)(C)c2cc(NC(=O)c3ccc(C(=O)O)cc3)ccc21`, the max response in the assay with KB-3-1 is 33.6%; in the assay on NIH3T3 [1], -2.77%. Further, the call in the assay on NIH3T3 [1], in the assay with HACAT, in the assay with HEK293T and in the assay on NIH3T3 [2] was inactive. Moreover, the Potency entry in the assay with MCC-13, in the assay with MCC-26, with MKL-1 and in the assay with UISO was “inactive” throughout.

Regarding `CN(C)C(=O)COC(=O)Cc1ccc(OC(=O)c2ccc(N=C(N)N)cc2)cc1`, the max response is 4.33% and 2.16% with KB-3-1; 2.87% in the assay on NIH3T3 [1]. Besides, the compound was classed as inactive in the assay with NIH3T3 [1], with HACAT, in the assay on HEK293T and with NIH3T3 [2]. Further, the Potency result in the assay on MCC-13, with MCC-26, with MKL-1, in the assay with MKL-2 and in the assay on UISO was “inactive” each time.

As for `CC(C)[C@H](N)C(=O)OCCOCn1cnc2c(=O)[nH]c(N)nc21`, the max response with KB-3-1 is 10.2%. For the same compound, the result with KB-3-1, with NIH3T3 [1], in the assay on HACAT, in the assay on HEK293T and with NIH3T3 [2] was inactive. In addition, the Potency result in the assay with MCC-13, in the assay on MCC-26, with MKL-1, in the assay with MKL-2 and in the assay with UISO was “inactive” throughout.

As for `Nc1ccn([C@@H]2O[C@H](CO)[C@@H](O)C2O)c(=O)n1` (stereo partly drawn), the max response in the assay on KB-3-1 is 21.2%. Also, the compound was classed as inactive with KB-3-1, in the assay with NIH3T3 [1], in the assay with HACAT, with HEK293T and in the assay on NIH3T3 [2]. Moreover, the Potency result in the assay with MCC-13, in the assay on MCC-26, in the assay on MKL-1, in the assay on MKL-2 and with UISO was “inactive” throughout.

For `O=C(O)c1cccnc1Nc1cccc(C(F)(F)F)c1`, the max response is 5.86% and -3.77% in the assay with KB-3-1; -31.9% in the assay on NIH3T3 [1]. The call in the assay on NIH3T3 [1], in the assay on HACAT and in the assay on NIH3T3 [2] was inactive. Moreover, the Potency result with MCC-13, in the assay on MCC-26, with MKL-1, with MKL-2 and in the assay on UISO was “inactive” each time.

Consider `CCC1=C(C)CN(C(=O)NCCc2ccc(S(=O)(=O)NC(=O)NC3CCC(C)CC3)cc2)C1=O` (stereo not drawn), for which the max response in the assay with KB-3-1 is -10.1% and -9.63%; with NIH3T3 [1] it was 0.91%. Also, the result in the assay with NIH3T3 [1], with HACAT, in the assay with HEK293T and in the assay on NIH3T3 [2] was inactive. Also, the Potency result with MCC-13, in the assay with MCC-26, in the assay on MKL-1, in the assay with MKL-2 and in the assay with UISO was “inactive” in each case.

As for `Cc1nc(-c2ccc(OCC(C)C)c(C#N)c2)sc1C(=O)O`, the max response in the assay on KB-3-1 is 3.2%; in the assay on NIH3T3 [1] it was 4.8%. Also, the compound was called inactive in the assay on NIH3T3 [1], in the assay on HACAT and in the assay on NIH3T3 [2]. Besides, the Potency result in the assay on MCC-13, with MCC-26, with MKL-1, in the assay on MKL-2 and in the assay on UISO was “inactive” throughout.

As for `O=C(NC(Cc1cc(=O)[nH]c2ccccc12)C(=O)O)c1ccc(Cl)cc1` (stereo not drawn), in the assay with KB-3-1, the max response was 9.29%. Further, the compound was classed as inactive in the assay on KB-3-1, in the assay on NIH3T3 [1], in the assay with HACAT and in the assay with NIH3T3 [2]. Moreover, the Potency result with MCC-13, in the assay with MCC-26, in the assay on MKL-1, with MKL-2 and in the assay on UISO was “inactive” each time.

For the compound `CCOc1cc(CC(=O)N[C@@H](CC(C)C)c2ccccc2N2CCCCC2)ccc1C(=O)O`, the max response with KB-3-1 is 4.6%; in the assay with NIH3T3 [1], 4.08%. For the same compound, the compound was classed as inactive with KB-3-1, in the assay with HACAT and in the assay with HEK293T. Besides, the Potency result with MCC-13, in the assay on MCC-26, in the assay on MKL-1, in the assay with MKL-2 and in the assay with UISO was “inactive” each time.

With `c1cnc2cc3c(cc2n1)C1CNCC3C1`, the max response with KB-3-1 is 3.64% and -1.73%; in the assay with NIH3T3 [1], 4.61%. Also, the compound was called inactive in the assay with KB-3-1, with NIH3T3 [1], in the assay with HACAT and with NIH3T3 [2]. The Potency entry in the assay with MCC-13, with MCC-26, with MKL-1, in the assay with MKL-2 and in the assay on UISO was “inactive” each time.

On to `CCN(CC)C(=S)SSC(=S)N(CC)CC`, for which the Potency in the assay on KB-3-1 was 83.3 nM (active); with MCC-13 it was 2.09 µM (active) and 111 nM (active) and 944 nM (active); in the assay with MCC-26, 1.48 µM (active) and 596 nM (active); in the assay with MKL-1, 1.18 µM (active) and 62.4 nM (active) and 422 nM (active); in the assay on MKL-2, 1.32 µM (active) and 44.2 nM (active) and 531 nM (active); in the assay with UISO, 1.05 µM (active) and 70 nM (active) and 473 nM (active). For the same compound, in the assay with KB-3-1, the max response is 0.882% and 32.2%.

`Cc1cc2c(s1)Nc1ccccc1N=C2N1CCN(C)CC1`: in the assay with KB-3-1, the max response is 7.18% and 6.8%. In addition, the result with KB-3-1, in the assay with NIH3T3 [1], with HACAT, with HEK293T and with NIH3T3 [2] was inactive. Besides, the Potency result in the assay with MCC-13, in the assay on MCC-26, with MKL-1, with MKL-2 and with UISO was “inactive” throughout.

Regarding `COCCCOc1ccnc(CS(=O)c2nc3ccccc3[nH]2)c1C` (stereo not drawn), the max response in the assay on KB-3-1 was -10%; with NIH3T3 [1], -12.1% and 2.17%. Besides, the outcome in the assay on KB-3-1, in the assay on NIH3T3 [1] and with NIH3T3 [2] was inactive. Further, in the assay on HACAT, the outcome is “inactive; activator”. Besides, the Potency result in the assay on MCC-13, with MCC-26, with MKL-1, in the assay with MKL-2 and in the assay with UISO was “inactive” in each case.

With `Cc1ccc(NC(=O)c2ccc(CN3CCN(C)CC3)cc2)cc1Nc1nccc(-c2cccnc2)n1`, the max response with KB-3-1 was -0.677% and -9.97% and -10.5%; with NIH3T3 [1], -15.2%. Besides, the compound was classed as inactive with NIH3T3 [1], in the assay on HACAT and in the assay on NIH3T3 [2]. Further, the Potency result in the assay with MCC-13, in the assay with MCC-26, with MKL-1, in the assay with MKL-2 and in the assay with UISO was “inactive” throughout.

Consider `Oc1ccc(OCc2ccccc2)cc1`, for which, in the assay on KB-3-1, the max response is 45.1%. Also, the result with KB-3-1, with NIH3T3 [1] and with NIH3T3 [2] was inactive. Further, the Potency entry in the assay on MCC-13, with MCC-26, in the assay on MKL-1, in the assay on MKL-2 and with UISO was “inactive” throughout.
